Reference: article PMC4336329 (PLoS ONE, 2015)
Hit rate of the full screen: of about 310,000 compounds, about 2,200 (0.71%) showed an effect of 50% or more. Effects have a minus sign here. This is one part of a sample in which strong results are shown more often than they occur.

biological target: human ether-à-go-go-related gene (hERG) potassium channel (human, UniProt Q12809); experiment: primary screen, population patch clamp on CHO cells stably expressing hERG; higher = less effect of the substance
Sequence (Q12809 whole entry, looked up): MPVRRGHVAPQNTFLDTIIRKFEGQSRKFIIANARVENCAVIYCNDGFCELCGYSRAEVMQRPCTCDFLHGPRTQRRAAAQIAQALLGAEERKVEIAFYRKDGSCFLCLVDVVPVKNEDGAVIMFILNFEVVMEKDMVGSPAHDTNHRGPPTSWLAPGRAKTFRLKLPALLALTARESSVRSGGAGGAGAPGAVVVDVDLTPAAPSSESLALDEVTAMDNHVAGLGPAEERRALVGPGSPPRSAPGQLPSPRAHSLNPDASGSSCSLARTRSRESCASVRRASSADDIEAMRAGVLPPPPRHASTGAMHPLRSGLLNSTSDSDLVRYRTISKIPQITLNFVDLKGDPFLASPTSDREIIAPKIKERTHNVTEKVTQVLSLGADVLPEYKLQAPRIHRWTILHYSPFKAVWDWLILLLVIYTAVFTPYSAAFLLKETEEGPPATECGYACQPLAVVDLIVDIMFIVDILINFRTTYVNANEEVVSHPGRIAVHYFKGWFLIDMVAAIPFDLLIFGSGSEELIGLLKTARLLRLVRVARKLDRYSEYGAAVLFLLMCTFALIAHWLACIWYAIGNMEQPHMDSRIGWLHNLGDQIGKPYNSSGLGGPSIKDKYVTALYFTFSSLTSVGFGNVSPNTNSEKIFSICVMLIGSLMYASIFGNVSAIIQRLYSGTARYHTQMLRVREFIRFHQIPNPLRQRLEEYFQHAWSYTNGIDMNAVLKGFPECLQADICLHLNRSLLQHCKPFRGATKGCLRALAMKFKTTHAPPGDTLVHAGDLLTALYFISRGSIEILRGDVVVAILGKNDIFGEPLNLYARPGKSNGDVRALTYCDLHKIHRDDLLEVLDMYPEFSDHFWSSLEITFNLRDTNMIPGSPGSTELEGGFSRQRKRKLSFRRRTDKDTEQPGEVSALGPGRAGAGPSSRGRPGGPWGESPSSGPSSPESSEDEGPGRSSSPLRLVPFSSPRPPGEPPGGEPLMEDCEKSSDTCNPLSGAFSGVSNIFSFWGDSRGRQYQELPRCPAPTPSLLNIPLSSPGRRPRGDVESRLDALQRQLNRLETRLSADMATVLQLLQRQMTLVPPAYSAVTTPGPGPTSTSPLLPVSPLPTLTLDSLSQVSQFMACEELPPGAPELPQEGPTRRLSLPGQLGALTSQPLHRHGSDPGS

Structure (SMILES)	hERG current change (%, negative = inhibition) at 1uM [%]
CCCCc1c(O)nc2sccn2c1=O	5.53
CC(C)Cn1c(N2CCN(C(=O)/C=C/c3ccccc3)CC2)nc2ccccc21	-32.9
COc1ccc(S(=O)(=O)Nc2ccccc2OC)cc1NC(=O)c1cc2ccccc2oc1=O	-4.91
Cn1nc(C(=O)NCCCN2CCCCC2)c2c1-c1ccccc1SC2	-24.8
O=C1NC2CCc3nc4ccccc4c(=O)n3C2=Nc2ccccc21 (stereo not shown)	-6.24
CN1CCN(c2ccc(Cl)cc2NC(=O)CCN2C(=O)c3ccccc3C2=O)CC1	6.75
CCN(CC(=O)Nc1ccc(NC(C)=O)cc1)C(=O)COc1ccccc1-c1ccccc1	12
COc1ccc(/C=C(/NC(=O)c2ccc(OC)c(OC)c2)C(=O)NCCCn2ccnc2)cc1	15.5
CC(C)CN1CCN(Cc2nc3ccccc3s2)CC1CCO (stereo not shown)	-5.53
C/C(=N\NC(=O)c1ccccc1[N+](=O)[O-])c1ccc(Br)s1	14.7
CCn1ncc(CN2CCCC(CNC(=O)c3ccc(F)cc3)C2)c1C (stereo not shown)	1.73
Cc1ccc(CC(=O)NC2CCN(Cc3ccccc3)CC2)cc1	7.9
CCSc1ccccc1C(=O)N1CCN(c2ccc([N+](=O)[O-])cc2)CC1	-41
CCCCc1ccc(NC(=S)N2CCCC(C)C2)cc1 (stereo not shown)	10.2
CCCc1cc(C(=O)Nc2ccc(Cl)cn2)cs1	9.72
CC(=O)N1CCc2cc(Br)cc(S(=O)(=O)N3CCc4ccccc43)c21	-1.76
O=C(C1CCN(CC2CC=CCC2)CC1)N(CCc1ccccc1)Cc1ccccc1 (stereo not shown)	-47
O=C(NCc1ccco1)c1cccc(NS(=O)(=O)c2ccccc2F)c1	6.58
Cc1n(C)c2cc(Cl)ccc2[n+]1Cc1ccccc1.[I-]	4.11
CCCCCn1c(=NC(C)=O)c(C#N)cc2c(=O)n3ccccc3nc21	0.0455
Fc1cccc(Cc2noc(CN3CCN(C4CCc5ccccc5C4)CC3)n2)c1 (stereo not shown)	-67.5
COc1ccc(-c2c[n+]3c(n2-c2ccccc2)SCC3)cc1.[Br-]	-6.21

Structure (SMILES)	hERG current change (%, negative = inhibition) at 1uM [%]
CC(C)CC(=O)OCC(=O)Nc1ccccc1Sc1ccccc1	11.1
COc1ccccc1-n1c(SC(C)C(=O)NCC2CCCO2)nc2cc(Cl)ccc2c1=O (stereo not shown)	12.1
CC1CCCCC1NC(=O)CN1C(=O)CSc2cc(S(=O)(=O)N3CCCCCC3)ccc21 (stereo not shown)	7.3
Cc1ccc(NS(=O)(=O)c2cc(NC(=O)c3cc4c(s3)CCCC4)ccc2C)c(C)c1	7.78
CC(=O)Oc1ccc(-c2nc3c(C)cccc3c(=O)o2)cc1	11.9
N=c1c(C(=O)NC2CCCC2)cc2c(=O)n3ccccc3nc2n1C1CCCC1	-89.1
OCC1(CCc2ccccc2)CCCN(CCCc2ccccc2)C1 (stereo not shown)	-57.6
CCOc1cc(C(=O)NC(C)c2ccncc2)cc(OCC)c1OCC (stereo not shown)	-1.97
Cc1ccc(C(=O)NC2CC3CCCC(C2)N3Cc2ccccc2)cc1 (stereo not shown)	-6.55
Cc1cc(C(=O)CN2CCN(CC(=O)Nc3cccc(F)c3)CC2)c(C)n1C1CC1	-7.82
COc1ccc(OCC(=O)N2CCC3(CC2)CC(=O)c2ccccc2O3)cc1	-70.2
COc1ccc(C(=O)N/N=C/c2ccc(OC)c(CN3CCc4cc(OC)c(OC)cc4C3C)c2)cc1 (stereo not shown)	-85.1
Nc1ccc(OCCc2ccccc2)cc1	11.5
N#CCCN(CCN1CCCC1)S(=O)(=O)c1ccc(-c2ccc([N+](=O)[O-])cc2)cc1	-76.5
Cc1cccc(C(=O)NCCCn2ccnc2)c1C	4.84
COc1cc(SC#N)ccc1N=Cc1c(C)[nH]n(-c2cccc3ccccc23)c1=O	13.4
COc1ccc(NC(=O)CCN2CCN(C/C=C/c3ccccc3)CC2)cc1	-37.8
CCCN1CCC(=O)N([C@H](CO)Cc2ccccc2)CC1	6.98
Cc1ccc(N/C(N)=N/c2nc(C)cc(N3CCCCC3)n2)c(C)c1	-79
CC(Sc1ccc(Cl)cc1)C(=O)Nc1ccccc1-c1ccccc1 (stereo not shown)	17.4
O=C(COn1nnc2ccc(Cl)cc21)NCc1ccccc1	0.51
O=C(c1cccc(C(F)(F)F)c1)C1CCCN(Cc2cccn2-c2ccccn2)C1 (stereo not shown)	-90.4

Structure (SMILES)	hERG current change (%, negative = inhibition) at 1uM [%]
CCC(=O)c1ccccc1OCCCN1CCC(Cc2ccccc2)CC1.O=C(O)C(=O)O	-87
CO/N=C/c1ccc(N2CCN(C(=O)c3ccc(F)cc3)CC2)c([N+](=O)[O-])c1	-78.1
Cc1ccc(S(=O)(=O)NCC(c2cccnc2)N2CCN(Cc3ccccc3)CC2)cc1 (stereo not shown)	-39.6
Cc1cc(/C([O-])=C(/C(=S)Nc2ccccc2)[n+]2ccccc2)c(C)n1-c1ccccc1	9.1
CCOc1ccccc1CN1CCCC(C(=O)c2cc(F)ccc2F)C1 (stereo not shown)	-16.6
O=C(Oc1ccc(-c2nccc(-c3ccccn3)n2)cc1)c1cccc(C(F)(F)F)c1	5.53
O=C(CCCC(=O)OCC(=O)c1ccc(F)cc1)Nc1cc(C(F)(F)F)ccc1Cl	12
COc1ccc(NC(=O)N2CCC(CO)(CC3CCCCO3)CC2)c(OC)c1 (stereo not shown)	9.96
Cc1ccccc1CCN1CCCC(CN(C)C(=O)C(=O)c2ccco2)C1 (stereo not shown)	-17.7
O=C1N(Cc2cccc(Cl)c2)C[C@@H]2C[C@@H](c3cccn3-c3ccccn3)N3CCC[C@@]123	-56.9
O=C(CSCc1cccc(CSCC(=O)Nc2ccc3ccccc3c2)n1)Nc1ccc2ccccc2c1	8.91
CCCCN(C)C(=O)C1CCN(CCCc2ccccc2)CC1.O=C(O)C(=O)O	-73.6
COc1cccc(OCC(O)CN2CCc3ccccc3C2)c1.Cl (stereo not shown)	-57.6
Cc1ccc(C2=NN(CC(=O)NCCN(CC(C)C)CC(C)C)C(=O)CC2)cc1	-3.88
C/C(=N\OCC(=O)Nc1ccc(OC(F)(F)F)cc1)c1ccc2c(c1)OCCO2	6.61
CN(C)CCCNC1=CC(=O)CC(c2ccccc2)C1 (stereo not shown)	-1.56
Cn1c2ccccc2n2c(=O)c(=O)n(CC(=O)N3CCCc4ccccc43)nc12	-1.27
CC1(C)Cc2c(cnn2-c2ccc(F)cc2)C(NC(=O)C(C)(C)O)C1 (stereo not shown)	12.6
CCCCc1cc(=O)oc2cc(C)cc(OCC(=O)NCc3ccncc3)c12	-73.8
Cc1ccc(Cn2c(SC3CCOC3=O)nc3ccccc3c2=O)cc1 (stereo not shown)	-6.65
